Measurements from PubChem BioAssay (NCI).
This is part of a sample that, as a whole, favours compounds with a hit. Of some 83,000 tested, about 20% had one in any assay.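 Method: cells in 96-well plates; compound added at one concentration; 48 h incubation; percent growth measured; values under 10 scored active.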 Activity calls are given as the source filed them.

What follows are molecules tested on MDA-MB-231 breast (assay: NCI-60 one-dose screen, 48 h (100 = growth as untreated, 0 = no growth, -100 = all killed)). Conditions: 10 µM unless noted.
`COc1ccc(/C(=C\c2cc(OC)c(OC)c(OC)c2)C(=O)N2CCNCC2)cc1` was tested, and the growth was 102% (inactive).
For `O=c1c2sc3ncc(Cl)cc3c2nnn1-c1cccc(Cl)c1`, the growth was 110% (inactive).
With `F` the growth was 5.12% [6.87 mM] (active).
`CC1=C(C(=O)Nc2ccc(F)cc2)C(c2ccc(C)cc2)C2=C(CC(C)(C)CC2=O)N1` (stereo not drawn) was tested, and the growth was 86.6% (inactive).
With `CC[C@H](Nc1nc(N)nc(C2CC2)c1C#N)c1nc2cccc(NCc3ccc(C(=O)NO)cc3)c2c(=O)n1-c1ccccc1` the growth was 2.7% (active).
With `CC(C)N1CCN(c2ccncc2S(=O)(=O)N2CCN(C)CC2)CC1` the growth was 101% (inactive).
`c1ccc(C(CC2=NCCCN2)c2ccccc2)cc1` was tested, and the growth was 88.6% (inactive).
In the case of `Clc1ccc2c(c1)-c1ccccc1C1=NCCN12`, the growth is reported as 45.6% (inactive).
`O=C(C=P(c1ccccc1)(c1ccccc1)c1ccccc1)CCl` was tested, and the growth was 16.2% (inactive).
In the case of `COc1cc(/C=C/C(=O)c2ccc(NC(=O)CSc3nnc(-c4ccc(Cl)cc4)n3-c3ccccc3)cc2)cc(OC)c1OC`, the growth is reported as 54.9% (inactive).
For `OC(c1cc2cc(Cl)ccc2c2cc(C(F)(F)F)ccc12)C1CCCCN1` (stereo not drawn), the growth was -68% (active).
In the case of `Clc1cc(Br)ccc1-c1ccc(CNCC2CCNCC2)o1`, the growth is reported as 50.8% (inactive).
With `CN1CCN(Cc2ccc(NC(=O)c3cncc(C#Cc4ncc5cnccn45)c3)cc2C(F)(F)F)CC1` the growth was 25.6% (inactive).
In the case of `CC1=C(C(=O)Nc2ccc(F)cc2)C(c2ccc(Cl)cc2)C2=C(CC(C)(C)CC2=O)N1` (stereo not drawn), the growth is reported as 82% (inactive).
For `CCOC(=O)c1ccc(N(CCC(=O)O)C(C)=O)cc1`, the growth was 110% (inactive).
`O=c1[nH]c2cc(Cl)c(Cl)cc2o1` was tested, and the growth was 100% (inactive).
`CC(COC(=O)c1ccccc1)N1CC2CCC(C1)O2` (stereo not drawn) was tested, and the growth was 107% (inactive).
In the case of `CC[C@H](Nc1nc(C)nc(N)c1C#N)c1nc2cccc(NCc3ccc(C(=O)NO)cc3)c2c(=O)n1-c1ccccc1`, the growth is reported as 14.7% (inactive).
`Cc1cc(NC(=O)C2c3ccccc3C(=O)N(CC(C)C)C2c2cccs2)no1` (stereo not drawn) was tested, and the growth was -14.2% (active).
With `Clc1ccc2c(c1)-n1cccc1C(c1ccc3ccccc3c1)=NC2` the growth was 120% (inactive).
For `CCC1CCc2nc3sc(C(=O)Nc4cccc(F)c4)c(N)c3cc2C1` (stereo not drawn), the growth was 78.3% (inactive).
For `CCn1c(CN2CCN(Cc3ccccc3)CC2)nc2cc(NC(=O)c3cccs3)ccc21`, the growth was -90.6% (active).
For `CCN(CC)CCCNc1cccc2c(C)cc(OC)nc12`, the growth was 81% (inactive).
`COc1ccc(-c2cn(-c3cccc(C(=O)/C=C/c4ccc(O)c(OC)c4)c3)c(=O)[nH]2)cc1` was tested, and the growth was 38.9% (inactive).
For `COc1ccc(/C=c2\c(=O)n(-c3ccccc3)c3nn4c(n23)=NNC42CCCCC2)cc1`, the growth was 87.3% (inactive).
`CCNC(=S)N(Cc1ccccc1)Cc1ccccc1` was tested, and the growth was 116% (inactive).
In the case of `CCCCCCCCCCCCCCCc1cc(O)ccc1[N+](=O)[O-]`, the growth is reported as 69.2% (inactive).
`COC1=CC(c2ccc[nH]2)=N/C1=C\c1[nH]c(C)c(C(=O)CCCCCCCCC(=O)O[C@H]2CC[C@H]3C4CCc5cc(O)ccc5C4CC[C@]23C)c1C` (stereo partly drawn) was tested, and the growth was 3.86% (active).
In the case of `CCc1oc2ccccc2c1C(=O)c1cc(I)c(O)c(I)c1`, the growth is reported as 54.7% (inactive).
With `Cc1ccc(N=CNN=C(N)N)cc1` the growth was 118% (inactive).
With `CCCCN(CCCC)CCCN=c1nc2c(c(N)n1-c1ccccc1)c(=S)n(-c1ccccc1)c(=S)n2-c1ccccc1` the growth was -89.1% (active).
In the case of `[Ag].[Ag].[NH-]S(=O)(=O)c1ccc(N=Nc2cc(N=Nc3ccc(S([NH-])(=O)=O)cc3)c3c(NC(=O)C(Cl)Cl)cccc3c2OC(=O)C(Cl)Cl)cc1.[c-]1nccs1.[c-]1nccs1`, the growth is reported as 49.5% (inactive).
For `COc1cc(NCCCCC(C)N)c2nccc(C)c2c1` (stereo not drawn), the growth was 62.9% (inactive).
`COC(=O)C(C)NC1=C(Cl)C(=O)C(NC(C)C(=O)OC)=C(Cl)C1=O` (stereo not drawn) was tested, and the growth was 94.6% (inactive).
For `COc1cc2nccc(Oc3ccc(NC(=O)C4(C(=O)Nc5ccc(F)cc5)CC4)cc3)c2cc1OC(=O)c1ccc(N)cc1`, the growth was -1.25% (active).
For `O=C(NO)c1ccc(NCc2csc3ccccc23)cc1`, the growth was 60.9% (inactive).
`COc1ccc2[nH]c(O)c(/C=c3/ccc4c(c3)N=C(c3ccc(F)cc3)N=4)c2c1` was tested, and the growth was 83.2% (inactive).
In the case of `CCN(CC)CCCC(C)N/C(c1cccc(OC)c1)=c1\c(=O)[nH]n(-c2c3ccccc3nc3ccccc23)c(=O)\c1=C(/NC(C)CCCN(CC)CC)c1cccc(OC)c1` (stereo not drawn), the growth is reported as -51.9% (active).
